Test results from PubChem BioAssay (NCI).
About 83,000 compounds went through this panel and 20% of them were active in at least one assay; those are over-represented in the sample as a whole.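 Cell lines were cultured in 96-well plates, exposed to a single compound concentration, and assessed for percent growth 48 hours later.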 Active and inactive are the calls of the source. How the source made its calls: active means growth percent below 10; inactive means the rest.

Key:
Assay in all cases: NCI-60 one-dose screen, 48 h (100 = growth as untreated, 0 = no growth, -100 = all killed)
Conditions in all cases: 10 µM unless noted
DU-145 prostate = tested on: DU-145 prostate
K-562 leukemia = tested on: K-562 leukemia
MALME-3M melanoma = tested on: MALME-3M melanoma
MDA-MB-231 breast = tested on: MDA-MB-231 breast
RXF 393 renal = tested on: RXF 393 renal
SF-268 CNS = tested on: SF-268 CNS
SF-295 CNS = tested on: SF-295 CNS
SF-539 CNS = tested on: SF-539 CNS
UACC-257 melanoma = tested on: UACC-257 melanoma
M14 melanoma = tested on: M14 melanoma
HCT-15 colon = tested on: HCT-15 colon
HT29 colon = tested on: HT29 colon
SNB-75 CNS = tested on: SNB-75 CNS
SNB-19 CNS = tested on: SNB-19 CNS
U251 CNS = tested on: U251 CNS
PC-3 prostate = tested on: PC-3 prostate
UACC-62 melanoma = tested on: UACC-62 melanoma
LOX IMVI melanoma = tested on: LOX IMVI melanoma
SK-MEL-28 melanoma = tested on: SK-MEL-28 melanoma
SK-MEL-5 melanoma = tested on: SK-MEL-5 melanoma

Measured: growth

CC1(C)C2=C(C(=O)N1Cc1ccccc1)C(c1ccco1)N(C(=O)C1CCC1)CCN2 (configuration not stated)
inactive: DU-145 prostate 110% | K-562 leukemia 110% | MALME-3M melanoma 105% | MDA-MB-231 breast 95.5% | RXF 393 renal 136% | SF-268 CNS 96.5% | SF-295 CNS 108% | SF-539 CNS 101% | UACC-257 melanoma 95.6% | M14 melanoma 103% | HCT-15 colon 109% | HT29 colon 106% | SNB-75 CNS 83.7% | SNB-19 CNS 98.9% | U251 CNS 100% | PC-3 prostate 95.2% | UACC-62 melanoma 91.7% | LOX IMVI melanoma 96.8% | SK-MEL-28 melanoma 115%

Cc1cc2c(C(C)C)c(O)c(O)c(/C=N/O)c2c(O)c1-c1c(C)cc2c(C(C)C)c(O)c(O)c(/C=N/O)c2c1O
active: DU-145 prostate -93.8% | K-562 leukemia -9.09% | RXF 393 renal -1.98% | SF-539 CNS -11.3% | M14 melanoma 7.91% | HT29 colon 1.38% | U251 CNS 1.13% | UACC-62 melanoma 9.12% | LOX IMVI melanoma -22.9%
inactive: MALME-3M melanoma 51% | MDA-MB-231 breast 25.5% | SF-268 CNS 26.3% | SF-295 CNS 16.7% | UACC-257 melanoma 11.6% | HCT-15 colon 29.3% | SNB-75 CNS 80.3% | SNB-19 CNS 30.4% | PC-3 prostate 27.9% | SK-MEL-5 melanoma 16.3% | SK-MEL-28 melanoma 19.8%

CCCCCCCCNc1ncnc2c1ncn2Cc1nnc2c3ccccc3c(Cl)nn12
inactive: DU-145 prostate 49% | K-562 leukemia 14.8% | MALME-3M melanoma 69.9% | MDA-MB-231 breast 55.4% | RXF 393 renal 36.1% | SF-268 CNS 35.5% | SF-295 CNS 61.8% | SF-539 CNS 49.9% | UACC-257 melanoma 46.9% | M14 melanoma 34.5% | HCT-15 colon 32.8% | HT29 colon 44.1% | SNB-75 CNS 37.6% | SNB-19 CNS 56.2% | U251 CNS 44.8% | PC-3 prostate 36.5% | UACC-62 melanoma 29.9% | LOX IMVI melanoma 12.8% | SK-MEL-28 melanoma 62.9%

COc1cc2cc(Oc3ccc(NC(=O)Nc4ccc(F)c(C(F)(F)F)c4)cc3)c(C)nc2cc1OCCN1CCCCC1
inactive: MDA-MB-231 breast 27.6% | RXF 393 renal 59.5% | SF-268 CNS 76.6% | SF-295 CNS 72.8% | SF-539 CNS 75.3% | SNB-75 CNS 92.7% | SNB-19 CNS 62.9% | UACC-62 melanoma 50.6%
active: DU-145 prostate -24.2% | K-562 leukemia -34.7% | MALME-3M melanoma -87.9% | UACC-257 melanoma -52.5% | M14 melanoma -86.8% | HCT-15 colon -71.5% | HT29 colon -74% | U251 CNS -85.3% | PC-3 prostate -76% | LOX IMVI melanoma -70.4% | SK-MEL-28 melanoma -62.5%

c1ccc2[nH]c(-c3ccc(-c4nccc5c4[nH]c4ccccc45)cc3)nc2c1
active: K-562 leukemia 3.52% | SF-539 CNS -40.4% | HT29 colon 4.38% | UACC-62 melanoma -24%
inactive: DU-145 prostate 67.4% | MALME-3M melanoma 90.4% | MDA-MB-231 breast 30.2% | RXF 393 renal 44.6% | SF-268 CNS 52.3% | SF-295 CNS 75.1% | UACC-257 melanoma 81.8% | M14 melanoma 72.8% | HCT-15 colon 38.7% | SNB-75 CNS 64.9% | SNB-19 CNS 55.1% | U251 CNS 24.2% | PC-3 prostate 85.7% | LOX IMVI melanoma 10.8% | SK-MEL-28 melanoma 61.3%

O=C1CCc2c(sc3[nH]c(=S)n(-c4cc(C(F)(F)F)cc(C(F)(F)F)c4)c(=O)c23)C1
inactive: DU-145 prostate 25.2% | K-562 leukemia 22.5% | SF-268 CNS 19.3% | M14 melanoma 23.6% | SNB-19 CNS 15.1%
active: MALME-3M melanoma -16.7% | MDA-MB-231 breast -42.5% | RXF 393 renal -3.65% | SF-295 CNS -21.8% | SF-539 CNS -51.1% | UACC-257 melanoma -25.4% | HCT-15 colon -42.9% | HT29 colon 0.73% | SNB-75 CNS -8.04% | U251 CNS -22.4% | PC-3 prostate -38.4% | UACC-62 melanoma -12.9% | LOX IMVI melanoma 1.59% | SK-MEL-28 melanoma -16.8%

CCOC(=O)c1cc(C(=O)c2cc(OC)cc(OC)c2)n2ncccc12
active: M14 melanoma -15.7% | HT29 colon 7.23%
inactive: DU-145 prostate 37.4% | K-562 leukemia 17.8% | MALME-3M melanoma 47.1% | MDA-MB-231 breast 54.5% | RXF 393 renal 35.9% | SF-268 CNS 44.3% | SF-295 CNS 28.2% | SF-539 CNS 20% | UACC-257 melanoma 37.6% | HCT-15 colon 21.5% | SNB-75 CNS 23.5% | SNB-19 CNS 47.1% | U251 CNS 24.7% | PC-3 prostate 36.2% | UACC-62 melanoma 26.2% | LOX IMVI melanoma 39.7% | SK-MEL-28 melanoma 71.2%

C=C(CNCCO)[C@@H]1CC[C@]2(CO)CC[C@]3(C)[C@H](CC[C@@H]4[C@@]5(C)CCC(NCCO)C(C)(C)[C@@H]5CC[C@]43C)[C@@H]12 (some centres not stated)
inactive: DU-145 prostate 79.2% | MALME-3M melanoma 61.8% | MDA-MB-231 breast 51.4% | RXF 393 renal 57.4% | SF-268 CNS 69.1% | SF-295 CNS 80.8% | SF-539 CNS 70.8% | UACC-257 melanoma 77.9% | M14 melanoma 14.3% | HCT-15 colon 71.6% | HT29 colon 12.7% | SNB-75 CNS 66.8% | SNB-19 CNS 83.6% | U251 CNS 31.4% | PC-3 prostate 75.2% | UACC-62 melanoma 94.6% | LOX IMVI melanoma 33.3% | SK-MEL-28 melanoma 80.7%
active: K-562 leukemia 0.374%

C/C(=N\NC(=O)c1ccc(C(C)(C)C)cc1)c1ccc(O)cc1O
active: RXF 393 renal -9.15% | UACC-257 melanoma 8.32% | LOX IMVI melanoma -4.95%
inactive: DU-145 prostate 29.3% | K-562 leukemia 12.9% | MALME-3M melanoma 28.4% | MDA-MB-231 breast 37.4% | SF-268 CNS 27.6% | SF-295 CNS 16.2% | SF-539 CNS 14.7% | M14 melanoma 23% | HCT-15 colon 16.5% | HT29 colon 25.3% | SNB-75 CNS 54.7% | SNB-19 CNS 40.1% | U251 CNS 25.2% | PC-3 prostate 33.8% | UACC-62 melanoma 14.1% | SK-MEL-28 melanoma 36.1%

O=C(CSc1nc(-c2ccccc2)cn1-c1ccc(Cl)cc1)c1ccc([N+](=O)[O-])cc1
active: SF-268 CNS -86.7%
inactive: DU-145 prostate 93.2% | K-562 leukemia 76.7% | MALME-3M melanoma 103% | MDA-MB-231 breast 81.8% | RXF 393 renal 71.2% | SF-295 CNS 95.4% | SF-539 CNS 92.4% | UACC-257 melanoma 97.9% | M14 melanoma 82% | HCT-15 colon 76.1% | HT29 colon 56.1% | SNB-75 CNS 93.8% | SNB-19 CNS 90.8% | U251 CNS 93.3% | PC-3 prostate 73.2% | UACC-62 melanoma 66.2% | LOX IMVI melanoma 96.1% | SK-MEL-28 melanoma 89%

COc1ccc(S(=O)(=O)Oc2ccc(-c3sc4cc(OS(=O)(=O)c5ccc(OC)cc5)ccc4c3C(=O)c3ccc(OCCN4CCCCC4)cc3)cc2)cc1
inactive: DU-145 prostate 107% | K-562 leukemia 103% | MALME-3M melanoma 92.3% | MDA-MB-231 breast 108% | RXF 393 renal 110% | SF-268 CNS 102% | SF-295 CNS 93.2% | SF-539 CNS 95.2% | UACC-257 melanoma 93% | M14 melanoma 105% | HCT-15 colon 101% | HT29 colon 92% | SNB-75 CNS 70.9% | SNB-19 CNS 103% | U251 CNS 99.7% | PC-3 prostate 106% | UACC-62 melanoma 101% | LOX IMVI melanoma 101% | SK-MEL-28 melanoma 103%

COc1ccc(C2=C/C(=C\c3ccccc3O)C(=O)N2Cc2ccccc2)cc1
inactive: DU-145 prostate 96.2% | K-562 leukemia 51.1% | MALME-3M melanoma 63.4% | MDA-MB-231 breast 93.7% | RXF 393 renal 76.2% | SF-268 CNS 86.5% | SF-295 CNS 94% | SF-539 CNS 101% | UACC-257 melanoma 71.7% | M14 melanoma 50.5% | HCT-15 colon 67.6% | HT29 colon 102% | SNB-75 CNS 92.3% | SNB-19 CNS 82.3% | U251 CNS 83.9% | PC-3 prostate 52.2% | UACC-62 melanoma 63.9% | LOX IMVI melanoma 81% | SK-MEL-28 melanoma 79.9%

Cc1ccc(C2=Nc3c(N)nc(N)nc3NC(c3cccc(Nc4ccnc5cc(C(F)(F)F)ccc45)c3)C2)cc1 (configuration not stated)
active: K-562 leukemia 8.46% | HT29 colon 1.9% | SNB-75 CNS 7.55% | LOX IMVI melanoma -2.42%
inactive: DU-145 prostate 46.6% | MALME-3M melanoma 39.1% | MDA-MB-231 breast 34.8% | RXF 393 renal 23.6% | SF-268 CNS 29.7% | SF-295 CNS 15.8% | SF-539 CNS 40.3% | UACC-257 melanoma 62.3% | M14 melanoma 11.1% | HCT-15 colon 15.2% | SNB-19 CNS 34.4% | U251 CNS 12.8% | PC-3 prostate 16.5% | UACC-62 melanoma 40.8% | SK-MEL-28 melanoma 66.8%

C=C1/C(=C\C=C2/CCC[C@]3(C)[C@@H]([C@H](C)CCCC(C)(C)O)CC[C@@H]23)C[C@@H](OC(=O)CBr)C[C@@H]1O
inactive: DU-145 prostate 92.7% | K-562 leukemia 30.8% | MDA-MB-231 breast 20.5% | RXF 393 renal 93.3% | SF-268 CNS 18% | SF-295 CNS 94.6% | UACC-257 melanoma 99.3% | M14 melanoma 84.4% | HCT-15 colon 54.6% | HT29 colon 39.2% | SNB-75 CNS 49.1% | SNB-19 CNS 94.6% | U251 CNS 70.6% | PC-3 prostate 40% | UACC-62 melanoma 69% | SK-MEL-28 melanoma 93.6%
active: MALME-3M melanoma -67.3% | SF-539 CNS -43.1% | LOX IMVI melanoma -50.9%
